According to PubChem BioAssay AID651919 (Sanford-Burnham Center for Chemical Genomics, 2012):

Target: C-X-C chemokine receptor type 6 (Homo sapiens) (UniProt O00574)
Assay: antagonism of CXCR6 versus CXCR5 signaling – cell-based, CHO-K1 PathHunter beta-arrestin, luminescence, set 4, selectivity assay for CXCR6 antagonist project, profiling panel (AID 651919)
Settings: run 3, at 79 µM (top of the series)

Chain of C-X-C chemokine receptor type 6 (Homo sapiens) (O00574 whole entry, looked up): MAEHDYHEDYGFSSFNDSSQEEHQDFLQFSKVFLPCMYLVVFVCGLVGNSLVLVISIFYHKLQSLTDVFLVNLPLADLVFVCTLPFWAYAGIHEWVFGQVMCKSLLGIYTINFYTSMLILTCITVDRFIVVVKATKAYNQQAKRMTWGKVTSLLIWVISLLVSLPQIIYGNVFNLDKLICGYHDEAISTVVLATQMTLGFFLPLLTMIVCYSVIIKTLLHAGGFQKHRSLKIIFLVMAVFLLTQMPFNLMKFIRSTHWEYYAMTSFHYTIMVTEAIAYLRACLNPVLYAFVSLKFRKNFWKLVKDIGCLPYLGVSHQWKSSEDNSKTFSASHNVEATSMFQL

## COc1cc(C(=O)NC2CC3CCCC(C2)N3CC(=O)Nc2ccccc2)cc(OC)c1OC (configuration not stated)
  inhibition: 92.7%

## COc1cc(C(=O)NC2CC3CCCC(C2)N3CC(=O)Nc2ccccc2Cl)cc(OC)c1OC (configuration not stated)
  inhibition: 99.1%
